# From PubChem BioAssay (Tox21)
# Records with an inconclusive call do not appear. Entries that show only a call come without a potency. A number with no mark means an inactive call. Activity calls are given as the source filed them. Unless noted, calls come from the whole dose curve; as a rule, active = well fitted curve in the direction sought with a large enough effect in the repeat runs; inconclusive = weak or mixed curves; inactive = no such curve, though single readings can be large; an effect the other way counts as inactive or inconclusive.
# Key:
# [1] = qHTS assay to identify small molecule antagonists of the vitamin D receptor (VDR) signaling pathway - cell viability counter screen (AID 743225); note: nearly all actives have a fitted effect of over 50% in size; note: potency is the fitted concentration of half-maximal effect
# Procedure, shortened: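 Read-out: CellTiter-Glo luminescence measured 30 min after reagent addition at room temperature. Cells were VDR-bla HEK 293T exposed 16 h at 37C, 5% CO2, to compound with 3 nM final calcitriol agonist.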
# [2] = qHTS assay to identify small molecule agonists of the NFkB signaling pathway - cell viability counter screen (AID 1159515; calls by dose curve; note: nearly all actives have a fitted effect of over 55% in size; note: potency is the fitted concentration of half-maximal effect)
# Procedure, shortened: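 Parallel cytotoxicity counter screen in ME-180 cells carrying an NFkB-response-element beta-lactamase reporter, 2,000 cells/well. Compound exposure lasted 5 hr at 37 C, 5% CO2. Cell viability was quantified by CellTiter-Glo luminescence.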
# [3] = qHTS assay to identify small molecule agonists of the endoplasmic reticulum stress response signaling pathway (AID 1159516; active = well fitted activation curve with a large enough effect in the signal ratio in the repeat runs, not every such curve was filed as active; the % refers to the signal ratio; note: potency is the fitted concentration of half-maximal effect)
# Procedure, shortened: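 Using a HeLa line with an ESRE-driven beta-lactamase gene, agonist activity was measured by FRET substrate fluorescence (460 and 530 nm emission) after cells were treated with compounds for 5 hr at 37 C and 5% CO2.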
# [4] = qHTS assay to identify small molecule agonists of the endoplasmic reticulum stress response signaling pathway - cell viability counter screen (AID 1159517; calls by dose curve;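 note: HeLa cells carrying an ER stress response element beta-lactamase reporter; series mostly up to about 61 µM; nearly all actives have a fitted effect of over 50% in size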)
# Procedure, shortened: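 ESRE-bla HeLa cells (1,500/well) were plated overnight at 37 C and exposed to compounds for 5 hr. After the 2 hr beta-lactamase substrate read, CellTiter-Glo went into the same wells, and luminescence was read after 30 min at room temperature.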
# [5] = qHTS assay to identify small molecule antagonists of the retinoid-related orphan receptor gamma (ROR-gamma) signaling pathway - cell viability counter screen (AID 1159520); note: nearly all actives have a fitted effect of over 50% in size; note: potency is the fitted concentration of half-maximal effect
# Procedure, shortened: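 Cytotoxicity was read from cellular ATP (CellTiter-Glo luminescence) after 16 hr at 37 C with 1 uM doxycycline induction. The inducer was added 2 hr after compound transfer to Tet-on ROR gamma CHO cells.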
# [6] = qHTS assay to identify small molecule agonists of the AP-1 signaling pathway - cell viability counter screen (AID 1159525; calls by dose curve; note: nearly all actives have a fitted effect of over 55% in size; note: potency is the fitted concentration of half-maximal effect)
# Procedure, shortened: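 Intracellular ATP by Cell Titer Glo luminescence (30 min, RT) in the same ME-180 AP-1-bla wells after the 5 h compound exposure at 37 °C. Normalised to tetra n-octyl ammonium bromide and DMSO controls.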
# [7] = qHTS assay to identify small molecule agonists of the vitamin D receptor (VDR) signaling pathway - cell viability counter screen (AID 743224); note: nearly all actives have a fitted effect of over 50% in size; note: potency is the fitted concentration of half-maximal effect
# Procedure, shortened: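 Compounds were pin-transferred onto VDR-bla cells plated 4 h earlier; following 16 h incubation at 37C, cell viability was quantified by CellTiter-Glo luminescence after 30 min at room temperature.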
# [8] = molecular target: Nuclear receptor ROR-gamma (Homo sapiens) (UniProt P51449); experiment: qHTS assay to identify small molecule antagonists of the retinoid-related orphan receptor gamma (ROR-gamma) signaling pathway (AID 1159521; note: nearly all actives have a fitted effect of over 50% in size; note: potency is the fitted concentration of half-maximal effect;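 for activity change, negative = inhibition: CHO cells with doxycycline inducible ROR-gamma driving an RORE luciferase reporter; top concentration of the series differs between compounds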)
# Procedure, shortened: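 CHO Tet-on RORγ, RORE-luc reporter. Cpd 2 h pre-incubation, then dox hyclate 1 uM final, 16 h, 37 C/5% CO2. ONE-Glo luminescence; decrease = antagonist.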
# [9] = qHTS assay to identify small molecule agonists of the AP-1 signaling pathway (AID 1159526; calls by dose curve)
# [10] = molecular target: Retinoic acid receptor RXR-alpha (Homo sapiens) (UniProt P19793); experiment: qHTS assay to identify small molecule agonists of the RXR signaling pathway (AID 1159527; calls by dose curve; note: nearly all actives have a fitted effect of over 35% in size)
# Chain of Retinoic acid receptor RXR-alpha (Homo sapiens) (P19793 whole entry, looked up): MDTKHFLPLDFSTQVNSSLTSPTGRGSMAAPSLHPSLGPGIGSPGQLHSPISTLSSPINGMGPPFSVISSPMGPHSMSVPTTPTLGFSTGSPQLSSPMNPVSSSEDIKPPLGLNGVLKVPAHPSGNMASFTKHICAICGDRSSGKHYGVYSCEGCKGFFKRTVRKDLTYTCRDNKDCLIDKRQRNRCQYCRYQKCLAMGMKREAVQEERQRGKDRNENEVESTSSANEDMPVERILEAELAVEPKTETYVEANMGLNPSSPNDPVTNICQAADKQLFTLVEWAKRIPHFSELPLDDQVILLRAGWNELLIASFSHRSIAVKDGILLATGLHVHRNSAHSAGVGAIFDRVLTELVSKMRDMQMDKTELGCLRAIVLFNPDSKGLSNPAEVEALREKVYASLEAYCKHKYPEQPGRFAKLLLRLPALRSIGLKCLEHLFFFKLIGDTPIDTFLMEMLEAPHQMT
# Procedure, shortened: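 Read-out: beta-lactamase FRET ratio (405 nm excitation, 460 and 530 nm emission) after 2 hr substrate loading at room temperature. Cells were RXR-alpha-UAS-bla HEK 293T treated with compounds for 16 hr in 2% charcoal-stripped FBS medium.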
Compound,Potency [1],Potency [2],Potency [3],outcome [4],Potency [5],Potency [6],Potency [7],Potency [8],Potency [9],Potency [10],"activity, negative = cytotoxicity [5]","activity change, negative = inhibition [8]",activation [10]
NC(N)=NN=C(/C=C/c1ccc([N+](=O)[O-])o1)/C=C/c1ccc([N+](=O)[O-])o1,10.7 µM (active),13.4 µM (active),inactive,inactive,2.11 µM (active),21.3 µM (active),,,,,,,
CCCCCCCCC(CO)CCCCCC (stereo unspecified),inactive,inactive,inactive,,inactive,inactive,inactive,inactive,inactive,,,,
O=C(Nc1ccccc1)OCC(CN1CCCCC1)OC(=O)Nc1ccccc1 (stereo unspecified),inactive,inactive,inactive,inactive,inactive,,,,inactive,,,,
CCOc1ccc(NC(=O)CC(C)=O)cc1,inactive,inactive,inactive,,inactive,inactive,inactive,inactive,inactive,,,,
CC(C)(C)C(=O)OCOP(=O)(COCCn1cnc2c(N)ncnc21)OCOC(=O)C(C)(C)C,inactive,inactive,inactive,,inactive,inactive,inactive,11.9 µM (active),inactive,,,,
Cn1c(NCCN(CCO)CCCc2ccc([N+](=O)[O-])cc2)cc(=O)n(C)c1=O,inactive,inactive,inactive,,inactive,inactive,inactive,inactive,inactive,,,,
O=C(O)/C=C/c1cnc[nH]1,inactive,inactive,inactive,,inactive,inactive,inactive,inactive,inactive,,,,
COc1ccccc1OC(=O)Oc1ccccc1OC,inactive,inactive,inactive,,inactive,inactive,inactive,inactive,inactive,,,,
C1CCC2OC2C1 (stereo unspecified),inactive,inactive,inactive,,inactive,inactive,inactive,inactive,inactive,inactive,,,
FC(F)(F)C(F)(F)C(F)(F)C(F)(F)C(F)(F)C(F)(F)CCI,inactive,inactive,inactive,,inactive,inactive,inactive,inactive,inactive,,,,
CN(C)CC[C@@H](c1ccc(Br)cc1)c1ccccn1,inactive,inactive,inactive,,inactive,,inactive,inactive,inactive,,,,
O=C1Nc2cc(Cl)ccc2Oc2ccccc21,inactive,inactive,inactive,,inactive,inactive,inactive,inactive,,inactive,,,
CC(=O)NCCCS(=O)(=O)O,inactive,inactive,inactive,,inactive,inactive,inactive,inactive,inactive,,,,
CC[C@@H]1C[C@H](N(Cc2cc(C(F)(F)F)cc(C(F)(F)F)c2)C(C)=O)c2cc(C(F)(F)F)ccc2N1C(=O)OC(C)C,inactive,inactive,inactive,,inactive,inactive,inactive,,inactive,,,,
C[C@H](CCC(=O)O)[C@H]1CC[C@H]2[C@@H]3[C@H](O)C[C@@H]4C[C@H](O)CC[C@]4(C)[C@H]3CC[C@]12C,,inactive,inactive,,inactive,inactive,inactive,inactive,inactive,,,,
c1ccc(-c2nc[nH]c2-c2ccccc2)cc1,inactive,inactive,inactive,,inactive,inactive,inactive,inactive,inactive,,,,
CC(=O)O[C@H]1C[C@@H]2CC[C@@H]3[C@H](CC[C@@]4(C)[C@H]3C[C@H]([N+]3(C)CCCCC3)[C@@H]4OC(C)=O)[C@@]2(C)C[C@@H]1N1CCCCC1,inactive,inactive,inactive,,inactive,,inactive,,,,,,
c1ccc(OCc2ccc(CCCN3CCOCC3)cc2)cc1,inactive,inactive,inactive,,inactive,inactive,inactive,inactive,inactive,,,,
SC1CCCC1,inactive,inactive,inactive,,inactive,inactive,inactive,,inactive,,,,
CC(C)CCCCCCOC(=O)c1ccc(C(=O)OCCCCCCC(C)C)c(C(=O)OCCCCCCC(C)C)c1,inactive,,inactive,inactive,inactive,inactive,inactive,inactive,inactive,,,,

Compound,Potency [1],Potency [2],Potency [3],outcome [4],Potency [5],Potency [6],Potency [7],Potency [8],Potency [9],Potency [10],"activity, negative = cytotoxicity [5]","activity change, negative = inhibition [8]",activation [10]
NC1CCN(c2nc3c(cc2F)c(=O)c(C(=O)O)cn3-c2ccc(F)cc2F)C1 (stereo unspecified),inactive,,inactive,,inactive,inactive,inactive,inactive,inactive,,,,
CCc1nn(C2CCCCC2)c2cc(C3(C#N)CCC(C(=O)O)CC3)ccc12 (stereo unspecified),inactive,,1.55 µM (active),,inactive,inactive,inactive,27.3 µM (active),,inactive,,,
CC(=O)N(CC(=O)N(C)C)c1ccccc1,inactive,,inactive,inactive,inactive,inactive,inactive,,,,,,
O=S1(=O)N=C(O)c2ccccc21,inactive,,inactive,inactive,inactive,inactive,inactive,inactive,inactive,,,,
CC1=CC(=O)/C(=C(/C)O)C(=O)O1,inactive,,inactive,inactive,inactive,inactive,inactive,inactive,inactive,,,,
Nc1ccc(C(=O)N2CC3CC(CN(Cc4ccccc4)C3)C2)cc1,inactive,,inactive,inactive,inactive,inactive,inactive,inactive,inactive,,,,
Cc1ccc(C)o1,inactive,,inactive,inactive,inactive,inactive,inactive,inactive,inactive,,,,
Cc1occc1S,inactive,,inactive,,inactive,inactive,inactive,inactive,,,,,
CC/C(=C\C(=N/O)C(N)=O)C(C)[N+](=O)[O-] (stereo unspecified),inactive,,inactive,inactive,inactive,inactive,inactive,,inactive,,,,
O=C(CC(=O)c1ccccc1)c1ccccc1,,,inactive,inactive,inactive,inactive,,,,,,,
CCCCCOC(=O)COc1cc(N2C(=O)C3=C(CCCC3)C2=O)c(F)cc1Cl,inactive,,inactive,inactive,inactive,inactive,inactive,,inactive,,,,
Nc1nc(N)c(-c2ccccc2)s1,inactive,,inactive,inactive,inactive,inactive,inactive,inactive,inactive,,,,
CCCCCCCCCCCCCCCCCBr,inactive,,inactive,inactive,,,inactive,,,,2.1% [at 19 µM],24.8% [at 19 µM],-0.344% [at 15.8 µM]
Oc1ccc(Cc2ccccc2)cc1,,,inactive,inactive,inactive,inactive,inactive,inactive,,inactive,,,
O=C(Cl)c1ccc([N+](=O)[O-])cc1,,,inactive,inactive,inactive,,inactive,,inactive,inactive,,,
C=C(C)C(=O)OCCN(C)C,inactive,,inactive,inactive,inactive,,inactive,inactive,inactive,,,,
Cc1ccc2c(ccc3ccccc32)c1,inactive,,inactive,,inactive,inactive,,inactive,inactive,inactive,,,
CC1CCc2cc(F)cc3c(=O)c(C(=O)O)cn1c23 (stereo unspecified),inactive,,inactive,inactive,inactive,inactive,inactive,inactive,,,,,
O=[N+]([O-])c1cccc(Cl)c1Cl,inactive,,inactive,inactive,inactive,inactive,inactive,,inactive,,,,
CC(=O)Nc1ccc(/C=N/NC(N)=S)cc1,inactive,,inactive,inactive,inactive,inactive,inactive,inactive,inactive,,,,

Compound,Potency [1],Potency [2],Potency [3],outcome [4],Potency [5],Potency [6],Potency [7],Potency [8],Potency [9],Potency [10],"activity, negative = cytotoxicity [5]","activity change, negative = inhibition [8]",activation [10]
CCOC(=O)CC(=O)c1cc(F)c(Cl)nc1Cl,,,inactive,inactive,inactive,inactive,inactive,,,,,,
CCOC(=O)[C@H](CCc1ccccc1)N[C@H]1CCc2ccccc2N(CC(=O)O)C1=O,21.3 µM (active),,21.3 µM (active),inactive,inactive,inactive,21.1 µM (active),,,inactive,,,
O=C(c1ccccc1)c1ccc2n1CCC2C(=O)O (stereo unspecified),inactive,,inactive,inactive,inactive,inactive,inactive,,inactive,,,,
CCOC(=S)SSC(=S)OCC,inactive,,inactive,inactive,inactive,inactive,inactive,inactive,inactive,,,,
C=CCCCCCC,inactive,,inactive,inactive,inactive,inactive,,inactive,,,,,
CC(Cc1cccc(C(F)(F)F)c1)NCCOC(=O)c1ccccc1 (stereo unspecified),16.9 µM (active),,inactive,inactive,inactive,inactive,23.7 µM (active),inactive,,,,,
CCCCCc1ccc(N)cc1,inactive,,inactive,inactive,inactive,,inactive,,,inactive,,,
O=C(O)c1cn(C2CC2)c2cc(Cl)c(F)cc2c1=O,inactive,,inactive,inactive,inactive,,inactive,inactive,inactive,,,,
Cc1ccc(C(N)=O)cc1N,inactive,,inactive,inactive,inactive,,inactive,inactive,inactive,,,,
COc1ccc2[nH]c(S(=O)Cc3ncc(C)c(OC)c3C)nc2n1 (stereo unspecified),inactive,,inactive,inactive,inactive,inactive,inactive,inactive,inactive,,,,
CCN(CC)C(C)=O,,,inactive,inactive,inactive,inactive,inactive,,inactive,,,,
CCC(C)N(C)C(=O)c1cc2ccccc2c(-c2ccccc2Cl)n1 (stereo unspecified),inactive,,inactive,inactive,inactive,inactive,inactive,inactive,inactive,,,,
O=C(/C=C/c1ccc(O)c(O)c1)O[C@@H]1C[C@](O)(C(=O)O)C[C@@H](O)[C@H]1O,inactive,,inactive,inactive,inactive,inactive,inactive,inactive,,,,,
CCCCCCCCCCCCC(=O)O,inactive,,inactive,,inactive,inactive,inactive,inactive,inactive,,,,
O=C(c1ccc(O)cc1)c1ccc(O)cc1,inactive,,inactive,inactive,inactive,,inactive,inactive,inactive,,,,
COCCCCCCCCOCCC[Si](C)(O[Si](C)(C)C)O[Si](C)(C)C,,,inactive,inactive,inactive,inactive,,17.2 µM (active),inactive,inactive,,,
O=C1CCCCCO1,inactive,,inactive,inactive,inactive,inactive,inactive,inactive,inactive,,,,
CCCCOCCOCCOCCOCCO,,,inactive,inactive,inactive,inactive,inactive,,inactive,,,,
CC1=CCC(C(C)C)C=C1 (stereo unspecified),inactive,,inactive,inactive,inactive,,inactive,,inactive,inactive,,,
